# Test results reported in PubChem BioAssay (NCATS).
# Results filed as inconclusive are left out. A call without a number means that no potency is given here. Unmarked numbers belong to inactive results. Calls of active or inactive are those of the source. Calls come from the whole dose curve; as a rule, active = well fitted curve in the direction sought with a large enough effect; inconclusive = small, poorly fitted or top-dose-only effect, or another doubt; inactive = no such curve, though single readings can be large; an effect the other way counts as inactive or inconclusive.
# Test: Primary qHTS for inhibitors of nuclear receptor binding SET domain protein 2 (NSD2) in an isogenic RCH-ACV NSD2 p.E1099K mutant (9B) (AID 1645876)
# Details: RCH-ACV NSD2 E1099K (9B) viability, CellTiter-Glo, 72 h; series mostly up to 44.9 µM
# Note: nearly all actives have a fitted effect of over 70% in size.
SMILES,Potency,outcome
CC(C)NC[C@@H](O)COc1ccc(CC(N)=O)cc1,inactive,–
CC(=O)Nc1ccc(OCCOCCOc2ccc(NC(C)=O)cc2)cc1,inactive,–
COc1ccc(-c2cc(=O)c3c(O)cc(O[C@@H]4O[C@H](CO[C@@H]5O[C@@H](C)[C@H](O)[C@@H](O)[C@H]5O)[C@@H](O)[C@H](O)[C@H]4O)cc3o2)cc1O,inactive,–
CC[N+](C)(CC)CCOC(=O)C1c2ccccc2Oc2ccccc21,inactive,–
CC(=O)N[C@@H](CC(C)C)C(=O)O,inactive,–
COc1ccc(C(=O)NCc2ccc(OCCN(C)C)cc2)cc1OC,inactive,–
CC(=O)[C@@]1(O)CC[C@H]2[C@@H]3C[C@H](C)C4=CC(=O)C=C[C@]4(C)[C@@]3(F)[C@@H](O)C[C@@]21C,inactive,–
CC1CCc2cc(F)cc3c(=O)c(C(=O)O)cn1c23 (centres undefined),inactive,–
CCOC(=O)[C@H](CCc1ccccc1)N[C@@H](C)C(=O)N1CCC[C@H]1C(=O)O,inactive,–
CCOc1ccc(C(=O)OCCN(CC)CC)cc1,inactive,–
COCC(=O)Nc1c(I)c(C(=O)NCC(O)CO)c(I)c(C(=O)N(C)CC(O)CO)c1I (centres undefined),inactive,–
CCCNC(C)C(=O)Nc1c(C)csc1C(=O)OC (centres undefined),inactive,–
CN1CCCN=C1COC(=O)C(O)(c1ccccc1)C1CCCCC1 (centres undefined),inactive,–
O=C(NCCCN1CCOCC1)c1ccc(Cl)cc1,inactive,–
NS(=O)(=O)c1cc(C2(O)NC(=O)c3ccccc32)ccc1Cl (centres undefined),inactive,–
Cc1c(I)c(=O)n(-c2ccccc2)n1C,inactive,–
C[N+](C)(C)CC(O)CC(=O)[O-] (centres undefined),inactive,–
Cc1c(Cn2ccnc2)c2ccccc2n1CCC(=O)O,inactive,–

SMILES,Potency,outcome
COc1ccc(Cc2cnc(N)nc2N)cc1OC,inactive,–
CC(=O)Nc1ccccc1,inactive,–
Cc1ccc2c(c1)c1c3n2CCNC3CCC1 (centres undefined),inactive,–
Cc1cccc(Nc2ccccc2C(=O)O)c1C,inactive,–
Cc1ncc(CO)c(CN)c1O,inactive,–
Cc1c(C)c2c(c(C)c1OC(=O)c1cccnc1)CC[C@@](C)(CCC[C@H](C)CCC[C@H](C)CCCC(C)C)O2,inactive,–
CCCCCCCCCCOc1cc2c(=O)c(C(=O)OCC)c[nH]c2cc1OCC,–,inactive [at 4.96 µM]
CCN(CC)CCOC(=O)C(c1ccccc1)c1ccccc1,inactive,–
CNCc1ccccc1,inactive,–
CCOC(=O)[C@H](CCc1ccccc1)N[C@@H](C)C(=O)N1Cc2cc(OC)c(OC)cc2C[C@H]1C(=O)O,inactive,–
CCCNC(C)(C)COC(=O)c1ccccc1,inactive,–
COC(=O)c1ccc(O)cc1,inactive,–
C[C@@H]1CCC[C@H](C)N1,inactive,–
O=C(O)Cn1c(C(=O)Nc2nc(-c3ccccc3Cl)cs2)cc2ccccc21,inactive,–
C/C(=C(\CCO)SS/C(CCO)=C(\C)N(C=O)Cc1cnc(C)nc1N)N(C=O)Cc1cnc(C)nc1N,inactive,–
CC(N)CCCC(C)(C)O (centres undefined),inactive,–
Cc1ccc(S(=O)(=O)NC(=O)NC2CCCCC2)cc1,inactive,–

# Test: Primary qHTS for inhibitors of nuclear receptor binding SET domain protein 2 (NSD2) in an RCH-ACV wild type WT cells (2C) (AID 1645877); note: potency is the fitted concentration of half-maximal effect
# Details: RCH-ACV (leukaemia line) NSD2 WT (2C) viability, CellTiter-Glo, 72 h; series mostly up to 44.9 µM
SMILES,Potency,"activity change, negative = cell killing"
CC(C)NC[C@@H](O)COc1ccc(CC(N)=O)cc1,inactive,–
CC(=O)Nc1ccc(OCCOCCOc2ccc(NC(C)=O)cc2)cc1,inactive,–
COc1ccc(-c2cc(=O)c3c(O)cc(O[C@@H]4O[C@H](CO[C@@H]5O[C@@H](C)[C@H](O)[C@@H](O)[C@H]5O)[C@@H](O)[C@H](O)[C@H]4O)cc3o2)cc1O,inactive,–
CC[N+](C)(CC)CCOC(=O)C1c2ccccc2Oc2ccccc21,inactive,–
CC(=O)N[C@@H](CC(C)C)C(=O)O,inactive,–
COc1ccc(C(=O)NCc2ccc(OCCN(C)C)cc2)cc1OC,inactive,–
CC(=O)[C@@]1(O)CC[C@H]2[C@@H]3C[C@H](C)C4=CC(=O)C=C[C@]4(C)[C@@]3(F)[C@@H](O)C[C@@]21C,3 nM (active),–
CC1CCc2cc(F)cc3c(=O)c(C(=O)O)cn1c23 (centres undefined),inactive,–
CCOC(=O)[C@H](CCc1ccccc1)N[C@@H](C)C(=O)N1CCC[C@H]1C(=O)O,inactive,–
CCOc1ccc(C(=O)OCCN(CC)CC)cc1,inactive,–
COCC(=O)Nc1c(I)c(C(=O)NCC(O)CO)c(I)c(C(=O)N(C)CC(O)CO)c1I (centres undefined),inactive,–
CCCNC(C)C(=O)Nc1c(C)csc1C(=O)OC (centres undefined),inactive,–
CN1CCCN=C1COC(=O)C(O)(c1ccccc1)C1CCCCC1 (centres undefined),inactive,–
O=C(NCCCN1CCOCC1)c1ccc(Cl)cc1,inactive,–
NS(=O)(=O)c1cc(C2(O)NC(=O)c3ccccc32)ccc1Cl (centres undefined),inactive,–
Cc1c(I)c(=O)n(-c2ccccc2)n1C,inactive,–
C[N+](C)(C)CC(O)CC(=O)[O-] (centres undefined),inactive,–

SMILES,Potency,"activity change, negative = cell killing"
Cc1c(Cn2ccnc2)c2ccccc2n1CCC(=O)O,inactive,–
COc1ccc(Cc2cnc(N)nc2N)cc1OC,inactive,–
CC(=O)Nc1ccccc1,inactive,–
Cc1cccc(Nc2ccccc2C(=O)O)c1C,inactive,–
Cc1ncc(CO)c(CN)c1O,inactive,–
Cc1c(C)c2c(c(C)c1OC(=O)c1cccnc1)CC[C@@](C)(CCC[C@H](C)CCC[C@H](C)CCCC(C)C)O2,inactive,–
CCCCCCCCCCOc1cc2c(=O)c(C(=O)OCC)c[nH]c2cc1OCC,–,4.45% [at 4.96 µM]
CCN(CC)CCOC(=O)C(c1ccccc1)c1ccccc1,inactive,–
CCCCOC(=O)c1ccc(N)cc1,inactive,–
CNCc1ccccc1,inactive,–
CCOC(=O)[C@H](CCc1ccccc1)N[C@@H](C)C(=O)N1Cc2cc(OC)c(OC)cc2C[C@H]1C(=O)O,inactive,–
CCCNC(C)(C)COC(=O)c1ccccc1,inactive,–
COC(=O)c1ccc(O)cc1,inactive,–
C[C@@H]1CCC[C@H](C)N1,inactive,–
C/C(=C(\CCO)SS/C(CCO)=C(\C)N(C=O)Cc1cnc(C)nc1N)N(C=O)Cc1cnc(C)nc1N,inactive,–
CC(N)CCCC(C)(C)O (centres undefined),inactive,–
Cc1ccc(S(=O)(=O)NC(=O)NC2CCCCC2)cc1,inactive,–
